Values joined by “and” are separate entries in the source; they are usually repeats but may differ in a detail not shown here. Equal entries are not always repeated. Hit rate of the full screen: of about 260,000 compounds, about 1,500 (0.58%) were called active. Roughly 5% stayed inconclusive and do not appear here.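 How the source made its calls: active means inhibition above a set limit at one or more doses, reproduced on every date tested; inconclusive means results disagree between test dates, or hit never tested in dose response; inactive means the rest.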 The list is a sample of the results. Measured potencies and affinities stand elsewhere.
Each compound was assayed against Virion infectivity factor (Human immunodeficiency virus type 1 group M subtype B (isolate BH10)) + Virion infectivity factor (Human immunodeficiency virus type 1 group M subtype B (isolate BRU/LAI)) + Virion infectivity factor (Human immunodeficiency virus type 1 group M subtype B (isolate PCV12)) + Virion infectivity factor (Human immunodeficiency virus type 1 group M subtype B (isolate HXB2)) + DNA dC->dU-editing enzyme APOBEC-3G (Homo sapiens) (UniProt P69720+P69721+P69722+P69723+Q9HC16) (assay: inhibitors of Vif binding to APOBEC3G peptide, primary screen, biochemical, TR-FRET, GST-Vif 1-94, biotin-A3G peptide, dose response retest (AID 1117319;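 further: Vif residues 1-94 fused to GST binding biotinylated APOBEC3G peptide 110-148; 0% = full assay without inhibitor and 100% = GST in place of GST-Vif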)). Details: hits give high values.

inhibition, inactive:
O=C(CSc1nc2[nH]ncc2c(=O)[nH]1)Nc1cc(C(F)(F)F)ccc1Cl 3.21%
COc1ccc(CCNC(=O)CCSc2nc(-c3ccco3)cc(C(F)(F)F)n2)cc1 2.48%
CNC(=O)OCc1nc(SSC(C)(C)C)n(C)c1COC(=O)NC -4.09%
O=C(c1c(Cl)cccc1Cl)N1CCN(c2ccccn2)CC1 3.31%
CCOc1ccc2[nH]c(=O)c(CN(Cc3ccco3)C(CC)c3nnnn3Cc3ccccc3)cc2c1 (stereo not given) 4.17% and 12.4%
CCC(c1nnnn1Cc1ccccc1)N(Cc1ccco1)Cc1cc2cc(OC)ccc2[nH]c1=O (stereo not given) 6.8% and 6.79%
CCOC(=O)c1cc(NC(=O)CNCC(c2ccccc2)N(C)C)cc(C(=O)OCC)c1 (stereo not given) -3.03%
O=C1NC(Cc2ccccc2)c2nc3ccccc3c(=O)n2-c2cc3ccccc3cc21 (stereo not given) 0.54%
CC1NC(=O)NC1CCCCCC(=O)NCCc1ccccc1 (stereo not given) 31.4%
Cc1c(F)cccc1NC(=O)CSCC(=O)Nc1ccccc1 4.77%
CC1NC(=O)NC1CCCCCC(=O)Nc1ccc(F)c(Cl)c1 (stereo not given) -8.82%
CCc1cccc(NC(=O)CCSCCC(=O)Nc2cccc(CC)c2)c1 -3.74%
Cc1c(Cl)cccc1NC(=O)CCCCCN1C(=O)CCC1=O -0.64%
Cc1ccc(NC(=O)CCC(=O)Nc2ccc(C)cc2)cc1 2.94%
COC(=O)c1cccc(NC(=O)CSCc2ccccc2)c1 6.61%
O=C(Nc1ccsc1C(=O)N1CCCC1)c1ccccc1 -3.04%
CCOc1cccc(C2C(C#N)=C(N)Oc3cc(C)n(Cc4ccccn4)c(=O)c32)c1OCC (stereo not given) 14.3%
CCOC(=O)c1nn(-c2ccc(C)cc2)c(=O)cc1OCC(=O)Nc1cccc(C)c1 -4.53%
COC(=O)c1c(NC(=O)c2ccco2)sc2c1CC(C)(C)NC2(C)C -5.88%
CN(c1ccccc1)P(=O)(N(C)c1ccccc1)N(C)c1ccccc1 -2.89%
CCCCNC(=O)CCn1nc(-c2ccccc2)c2ccccc2c1=O -4.86%
COc1ccc(-c2cc(-c3n[nH]c(=S)n3-c3cccc4ccccc34)[nH]n2)cc1 32.6%
Cc1nc2ccccn2c1-c1csc(NCc2ccco2)n1 5.14%
Cc1ccn2c(-c3csc(NCc4ccco4)n3)c(C)nc2c1 16.9%
CC(=O)Oc1ccccc1/C=C1\CCOC1=O 13.1%
